# Measured values taken from PubChem BioAssay (Tox21).
# Results filed as inconclusive are left out. Unmarked numbers belong to inactive results. The call rests on the fitted dose curve; in most records, active means well fitted cell-killing curve with a large enough effect in the repeat runs; inconclusive means weak or mixed curves, or effect the other way; inactive means no such curve, though single readings can be large or run the other way.
# Assay: qHTS assay to identify small molecule agonists of the vitamin D receptor (VDR) signaling pathway - cell viability counter screen (AID 743224); further: nearly all actives have a fitted effect of over 50% in size
# Settings: VDR-bla HEK293T viability, CellTiter-Glo luminescence, 16 h; series mostly up to 62.6 µM; activity change, negative = cytotoxicity: at the top concentration
# Method in brief: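 Cells: VDR-bla, 2,000/well, settled 4 h. Treatment: compounds in DMSO, 16 h, 37C/5% CO2. Readout: CellTiter-Glo luminescence after 30 min RT.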
# On the % scale 0 is the no-effect control and ±100 the full control effect.
row,SMILES,"activity change, negative = cytotoxicity"
1,CCC(C)n1c(=O)[nH]c(C)c(Br)c1=O (stereo not drawn),-2.48%
2,C[N+](C)=CCl,-18.1%
3,CCOP(=S)(OCC)Oc1cc(-c2ccccc2)on1,12.3%
4,CC(C)(C)OC(=O)c1ncn2c1[C@@H]1CCCN1C(=O)c1c(Br)cccc1-2,3.49%
5,O=C(Cc1ccccc1)OCc1ccccc1,2.94% [at 81.1 µM]
6,CCOC(=O)NC(=S)Nc1ccccc1NC(=S)NC(=O)OCC,12.4%
7,O=NN1CCN(N=O)CC1,-0.639%
8,COc1cc(OC)nc(Sc2cccc(Cl)c2C(=O)O)n1,22.3%
9,CN1CCC(O)(c2ccc(F)cc2)C(C(=O)c2ccc(F)cc2)C1 (stereo not drawn),-2.88%
10,CCCCc1ccc(O)cc1,0.274%
11,CN1C(=S)CN=C(c2ccccc2)c2cc(Cl)ccc21,-0.786%
12,C1CCC(C2CCCCC2)CC1,-1.11%
13,C#C[C@]1(O)C=C[C@H]2[C@@H]3CCC4=CC(=O)CC[C@@H]4[C@H]3CC[C@@]21CC,0.846%
14,CC(CC(C#N)(c1ccccc1)c1ccccc1)N(C)C (stereo not drawn),-8.16% [at 81.1 µM]
15,CCCCCCBr,-12.1% [at 81.1 µM]
16,Nc1c(Br)cc([N+](=O)[O-])cc1[N+](=O)[O-],5.87% [at 81.1 µM]
17,Nc1cc(Cl)ccc1O,-1.78%

row,SMILES,"activity change, negative = cytotoxicity"
1,O=[N+]([O-])c1ccc2c3c(cccc13)CC2,11.9%
2,BrCCCCCCBr,0.286%
3,CCN(CC)c1nc(C)cc(OP(=S)(OC)OC)n1,-16.4%
4,CCOc1nc(C(Cl)(Cl)Cl)ns1,14%
5,C[C@H]1CCC[C@H](O)CCCCCc2cc(O)cc(O)c2C(=O)O1,-15.5% [at 81.1 µM]
6,CC(Cl)(Cl)[N+](=O)[O-],6.81%
7,CC(COc1ccc(Oc2ccccc2)cc1)Oc1ccccn1 (stereo not drawn),1.82%
8,CCNc1nc(NC(C)C)nc(OC)n1,0.42%
9,CC1=NNC(=O)N(/N=C/c2cccnc2)C1,0.0534%
10,N#CC(CCc1ccc(Cl)cc1)(Cn1cncn1)c1ccccc1 (stereo not drawn),-16.8%
11,CCOP(=S)(OCC)SCSP(=S)(OCC)OCC,-10.8%
12,CCCCOC(=O)c1ccccc1C(=O)O,4.73%
13,Nc1cnn(-c2ccccc2)c(=O)c1Cl,4.6%
14,CCCCOP(=O)(O)OCCCC,8.57%
15,COP(N)(=S)Oc1ccccc1C(=O)OC(C)C (stereo not drawn),-0.0533%
16,CNC(=O)Oc1ccc(N(C)C)c(C)c1,-5.59%
